Bioassay records (PubChem BioAssay)
An excerpt weighted towards active compounds, which were near 10% of everything screened.
NPR1 antag: antagonists of human natriuretic peptide receptor Npr1. P16066. HEK293 hNpr1 GloSensor cGMP, ANP-stimulated luminescence. Potency, µM (doses to about 46.3 µM), actives largely listed as inhibitors. actives 1.6% (n = 76,000); calls by dose curve; also: nearly all actives have a fitted effect of over 60% in size
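HEK293 cells stably expressing human Npr1 and cGMP GloSensor pGS-40F, loaded 2 h with 2% GloSensor reagent, given compound 30 min at room temperature. Luminescence read before and 20 min after 0.1 nM hNppA.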
GPT2 inh: inhibitors of human GPT2 alanine aminotransferase. Q8TD30. Recombinant GPT2, coupled pyruvate oxidase/HRP Amplex Red fluorescence. Potency, µM (top dose mostly 57.7 µM), actives largely listed as inhibitors. actives 0.25% (n = 100,000). AID 1671188; also: nearly all actives have a fitted effect of over 60% in size
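Fluorescence of coupled pyruvate oxidase/HRP/Amplex Red system (50uM Amplex, 30 min, dark) reports pyruvate formed by GPT2. Enzyme reaction: 10ng/uL GPT2, 2mM L-alanine, 250uM a-KG, 30 min room temperature, pH 7.5; 50uM AOA control.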
3T3 cytotox: kills NIH 3T3 cells | actives 4.3% (n = 94,000) | NIH 3T3 viability, CellTiter-Glo ATP luminescence, 48-72 h | AID 1345082 | Potency, µM (highest dose often 96.7 µM), usual class: inhibitors; also: nearly all actives have a fitted effect of over 55% in size
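Cytotoxicity is measured as loss of cellular ATP: NIH 3T3 cells (400/well) are exposed to compound for 48 or 72 hr at 37 °C, then CellTiter-Glo luminescence is imaged after 10 min at room temperature.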
FLuc inh-1: blocks purified firefly luciferase enzyme activity; P08659; purified P. pyralis luciferase, luminescence, biochemical; Potency, µM (top dose mostly 115 µM), most hits filed as inhibitors; actives 2.5% (n = 76,000); also: nearly all actives have a fitted effect of over 65% in size
Target sequence (P08659 whole entry, looked up): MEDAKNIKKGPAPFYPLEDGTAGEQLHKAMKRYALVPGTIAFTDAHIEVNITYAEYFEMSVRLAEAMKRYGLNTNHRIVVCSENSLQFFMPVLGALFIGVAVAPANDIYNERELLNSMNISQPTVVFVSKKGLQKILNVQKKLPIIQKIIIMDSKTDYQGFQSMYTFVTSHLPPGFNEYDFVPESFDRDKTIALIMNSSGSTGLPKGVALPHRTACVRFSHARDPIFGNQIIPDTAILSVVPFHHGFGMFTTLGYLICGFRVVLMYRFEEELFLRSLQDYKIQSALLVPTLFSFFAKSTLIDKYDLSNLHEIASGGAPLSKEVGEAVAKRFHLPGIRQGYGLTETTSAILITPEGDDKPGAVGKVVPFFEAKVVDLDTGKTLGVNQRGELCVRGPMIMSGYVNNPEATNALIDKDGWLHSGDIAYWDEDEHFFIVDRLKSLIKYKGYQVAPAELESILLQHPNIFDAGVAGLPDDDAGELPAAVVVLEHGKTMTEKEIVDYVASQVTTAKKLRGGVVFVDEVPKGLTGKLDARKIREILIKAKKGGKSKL
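Luminescence read by CCD imaging after purified firefly luciferase (10nM final) was added to substrate buffer holding 10uM D-luciferin and 10uM ATP, pH 7.5, pre-dosed with compound.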
HEK293 tox: HEK 293 cell cytotoxicity; AID 1345083; Potency, µM (doses to about 115 µM), hits mostly inhibitors; actives 6.6% (n = 94,000); HEK 293 viability, ATP luminescence (CellTiter-Glo), 48-72 h; also: nearly all actives have a fitted effect of over 60% in size
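qHTS cytotoxicity; HEK 293, 250 cells/well; compound pinned; 48 or 72 hr, 37 degree Celsius, 5% CO2, 95% humidity; CellTiter-Glo, 10 min RT; luminescence (ATP).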
FLuc SDR no ATP: binders stabilizing firefly luciferase, without ATP; shares compounds with FLuc inh-1; Purified FLuc-C-HiBiT, Nano-Glo HiBiT luminescence, no ATP; Potency, µM (doses to about 32.7 µM), most hits filed as activators; actives 7.8% (n = 1,300); AID 1963318; also: nearly all actives have a fitted effect of over 55% in size
FLuc SDR ATP: firefly luciferase binding stabilization, ATP added; shares compounds with FLuc inh-1; purified FLuc-C-HiBiT + ATP, HiBiT complementation luminescence; Potency, µM (titrated, usually from 32.7 µM), actives largely listed as activators; actives 8.7% (n = 1,300);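 also: signal reports ligand binding via conformational change of the enzyme rather than luciferase catalysis; nearly all actives have a fitted effect of over 55% in size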
FLuc inh-2: firefly luciferase enzyme inhibition | shares compounds with FLuc inh-1 | purified FLuc-C-HiBiT enzyme, luciferin luminescence | Potency, µM (highest dose often 32.7 µM), most hits filed as inhibitors | actives 42% (n = 1,300); also: nearly all actives have a fitted effect of over 70% in size
Of the large screens only hits and unclear results are named; the others gave an inactive call (follow-up assays come after a bar, where shown). Unless noted, calls follow the shape of the dose curve; as a rule, active = well fitted curve in the direction sought with a large enough effect; inconclusive = small, poorly fitted or top-dose-only effect, or another doubt; inactive = no such curve, though single readings can be large; an effect the other way counts as inactive or inconclusive.

COc1ccc(-c2cc(N3CCCC(NC(=O)c4c[nH]c5ccccc45)C3)n[nH]2)cc1 (configuration not stated)	3T3 cytotox inconclusive, FLuc inh-1 10µM, HEK293 tox inconclusive | FLuc SDR no ATP inactive | FLuc SDR ATP inactive | FLuc inh-2 inconclusive
CCC(=O)N1Cc2ccccc2CC2(CCCCN2Cc2ccncc2)C1 (configuration not stated)	HEK293 tox inconclusive (no result: NPR1 antag, FLuc inh-1)
CCC(=O)N1CCc2c(C(=O)O)cccc21	FLuc inh-1 28µM | FLuc SDR no ATP inactive | FLuc SDR ATP inactive | FLuc inh-2 inactive
COc1ccc(-c2cnc3[nH]cc(CC(=O)N4CCN(c5ccccn5)CC4)c3c2)cc1	NPR1 antag inconclusive, 3T3 cytotox inconclusive, FLuc inh-1 7.1µM, HEK293 tox 79µM | FLuc SDR no ATP inactive | FLuc SDR ATP inactive | FLuc inh-2 inconclusive
Cc1ccc(CN2C(=O)OC(c3cccc(NC(=O)c4ccc(C)cc4)c3)C2C(=O)NCC(C)C)cc1 (configuration not stated)	NPR1 antag inconclusive, FLuc inh-1 7.1µM, HEK293 tox inconclusive | FLuc SDR no ATP inactive | FLuc SDR ATP 11µM | FLuc inh-2 inconclusive
Cc1c(C(=O)NCc2cccc(Br)c2)oc2ccc3c(c12)C(=O)CC(C)(C)O3	none (no result: NPR1 antag, GPT2 inh, 3T3 cytotox, FLuc inh-1, HEK293 tox) | FLuc SDR no ATP inactive | FLuc SDR ATP inactive | FLuc inh-2 inconclusive
CC(=O)NC1(C)CCN(Cc2ccc(-c3ccc4c(ccn4C)c3)cc2)C1 (configuration not stated)	NPR1 antag inconclusive, 3T3 cytotox inconclusive, FLuc inh-1 4.5µM, HEK293 tox inconclusive | FLuc SDR no ATP inactive | FLuc SDR ATP inconclusive | FLuc inh-2 7.2µM
Cc1ccc(NC(=O)C2CCN(C(=O)c3ncn4c3COC(c3ccc(F)cc3)C4)CC2)c(F)c1 (configuration not stated)	FLuc inh-1 13µM | FLuc SDR no ATP inactive | FLuc SDR ATP inconclusive | FLuc inh-2 inconclusive
COc1ccc(OC)c(NC(=O)N2CCc3nc(-c4ccccc4)[nH]c3C2)c1	3T3 cytotox inconclusive, HEK293 tox inconclusive (no result: NPR1 antag, FLuc inh-1)
O=C(NCc1ccc(F)cc1)c1nc(-c2ccc(Cl)nc2)c2cnccn12	none (no result: NPR1 antag, FLuc inh-1)
Cc1cccc(OCC(=O)N2CCN(C(=O)c3nnn4c3COC(c3ccc(Cl)cc3)C4)CC2)c1 (configuration not stated)	none
COc1ccc(C)cc1NC(=O)C1CCN(C(=O)c2ncn3c2COC(c2ccc(F)cc2)C3)CC1 (configuration not stated)	FLuc inh-1 7.1µM | FLuc SDR no ATP inactive | FLuc SDR ATP inconclusive | FLuc inh-2 inconclusive
O=C(N[C@H]1CCN2C(=O)c3cc(/C=C/c4ccc(O)cc4)ccc3NC(=O)[C@H]12)c1cnccn1	FLuc inh-1 13µM, HEK293 tox inconclusive | FLuc SDR no ATP inactive | FLuc SDR ATP inactive | FLuc inh-2 inactive
Cc1ccc(C(=O)N2CCCN(Cc3ccncc3)C(c3ccccc3)CC(=O)NCC2)s1 (configuration not stated)	3T3 cytotox inconclusive, FLuc inh-1 inconclusive, HEK293 tox inconclusive
Cc1ccc(-c2cc3c(=O)n(CCNC(=O)c4cccc(Cl)c4)ccn3n2)c(C)c1	NPR1 antag inconclusive, 3T3 cytotox inconclusive, FLuc inh-1 1.58µM, HEK293 tox inconclusive | FLuc SDR no ATP inactive | FLuc SDR ATP inconclusive | FLuc inh-2 3.94µM
Cc1cc(C)cc(C(=O)NCCn2ccn3nc(-c4ccc(C)cc4C)cc3c2=O)c1	3T3 cytotox inconclusive, FLuc inh-1 2.82µM, HEK293 tox inconclusive | FLuc SDR no ATP inactive | FLuc SDR ATP inactive | FLuc inh-2 7µM
